Experiment [1] is described as follows: Validation screen for small molecules that induce DNA re-replication in MCF 10A normal breast cells (AID 463097). Also: nearly all actives have a fitted effect of over 60% in size. Also: potency is read from the fitted curve at half-maximal effect. A digest of the protocol: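 250 MCF 10A cells/well; compound pin-transferred; 48 hr, 37 C, 5% CO2; Hoechst 40 min; imaged 405/500-530 nm. Hits = more high-intensity nuclei.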
Experiment [2] can be described thus: Quantitative high throughput screen for delayed death inhibitors of the malarial parasite plastid, 96 hour incubation (AID 488745).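 Also: luciferase-expressing P. falciparum in erythrocytes at 2% hematocrit and 0.1% parasitemia; series mostly up to about 29 µM; nearly all actives have a fitted effect of over 70% in size.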 Summed up:
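Readout is firefly luciferase luminescence from an integrated reporter in P. falciparum; lower signal marks inhibited growth. Cultures at 2% hematocrit and 0.1% parasitemia were treated with compound across two generations (96 h, 37 C, 5% CO2).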

Experiment [3] can be described thus: Quantitative high throughput screen for delayed death inhibitors of the malarial parasite plastid, 48 hour incubation (AID 488752). Also: nearly all actives have a fitted effect of over 65% in size. Also: potency is read from the fitted curve at half-maximal effect. Summed up: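 First, compound was pinned into RPMI 1640 medium containing 0.5% Albumax. Next, reporter-parasite-infected erythrocytes were added to 2% hematocrit and 0.1% parasitemia. After 48 h at 37 C under 5% CO2, luciferase detection reagent was added and luminescence read.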

The target of experiment [4] is M-phase phosphoprotein 8 (Homo sapiens) (UniProt Q99549). Put plainly: qHTS Validation Assay for Inhibitors for MPP8 Chromodomain Interactions with Methylated Histone Tails (AID 488949). Also: nearly all actives have a fitted effect of over 55% in size. Also: potency is read from the fitted curve at half-maximal effect. A digest of the protocol: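 AlphaScreen read-out: streptavidin donor and nickel chelate acceptor beads (final 10 ug/mL), 30 min in the dark at RT. Complex of 50 nM MPP8 and 50 nM b-H3(1-18)K9me3 peptide had been exposed to compounds for 30 min beforehand.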
Background: qHTS replaces the single test concentration by a dilution series.

For experiment [5], the target named is Transient receptor potential cation channel subfamily V member 1 (Homo sapiens) (UniProt Q8NER1). Put plainly: HTS Assay for Compounds that Act as Enhancers of the Vanilloid Receptor 1 (AID 488979). Summed up: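 Calcium influx kinetics via Fluo-8 (480/520 nm) in TRPV1-expressing cells, 2000/well cultured overnight at 35.5C. Compound-alone read 3 min (agonist phase), followed by EC20 capsaicin challenge for 2 min (enhancer phase).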

The target in experiment [6] is Thyrotropin receptor (Homo sapiens) (UniProt P16473). Put plainly: qHTS Assay for Antagonists of the Thyroid Stimulating Hormone Receptor (AID 488980). Also: series mostly up to about 58 µM. A digest of the protocol:
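TSHR-HEK293 cells; 70 uM RO 20-1724 PDE inhibitor; compound + EC80 TSH (4 nM final); anti-cAMP cryptate antibody/cAMP-d2 in lysis buffer, 30 min RT; HTRF 665/620 nm read.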

Experiment [7] deals with Ubiquitin carboxyl-terminal hydrolase 2 (Homo sapiens) (UniProt O75604). Put plainly: qHTS Validation Assay for Inhibitors of Ubiquitin-specific Protease USP2a Using CHOP2 as the Reporter (AID 463106). A digest of the protocol: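 Readout was coupled fluorescence (Ex 485/Em 531 nm), read 60 min after adding 25 nM final Ub-CHOP2 and 25 nM reporter substrate. Beforehand, 10 nM final USP2 core had 30 min at RT with compound in pH 8.0 buffer. Curves were fitted after normalization to NEM and flagged for artifacts using time-zero reads.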

The target of experiment [8] is DNA polymerase III PolC-type (Bacillus subtilis (strain 168)) (UniProt P13267). Put plainly: qHTS Validation Assay for the Inhibitors of DNA Replication in Gram-Positive Bacteria (AID 485295).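 Also: reconstituted holoenzyme with PolC plus beta clamp SSB and primase; PicoGreen fluorescence of double-stranded DNA made on primed circular M13 template; series mostly up to about 57 µM.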 A digest of the protocol:
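PicoGreen fluorescence (ex 480–485/em 535–540 nm) reports dsDNA synthesized on ssM13Gori template with dNTPs/NTPs. Enzyme: holoenzyme rebuilt from purified PolC, beta subunit, SSB and primase. Compound preincubated before substrate addition; RT throughout.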

Experiment [9] deals with Tumor susceptibility gene 101 protein (Homo sapiens) (UniProt Q99816). Put plainly: qHTS Validation Assay for Iinhibitors of HIV-1 Budding by Blocking the Interaction of PTAP/TSG101 (AID 485342; calls by dose curve). A digest of the protocol: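 FP read-out: FITC-PTAP peptide, 50 nM final, binding Tsg101 binding domain, 10 uM final; 20 min r.t.; 10 mM HEPES pH 7.5, 0.15 M NaCl, 0.01% Tween 20, 3 mM EDTA, 0.1 mM TCEP.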

Experiment [10] is described as follows: qHTS Validation Assay to Find Inhibitors of Chronic Active B-Cell Receptor Signaling (AID 485345; active = well fitted curve in the direction sought with a large enough effect in the main read-out, with a control signal flat, not every such curve was filed as active). A digest of the protocol:
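Read-out: ratio of filter-corrected green (IkappaBalpha fusion) to red (native) luciferase signal in doxycycline-induced TMD8 cells after 4 h at 37C. Titration spanned 46 uM–3 nM; Data were normalised to basal cells and 10 uM MG-132 wells.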

For experiment [11], the target named is Beta-2 adrenergic receptor (Homo sapiens) (UniProt P07550). Put plainly: qHTS validation assay of beta-arrestin-biased ligands of beta2-adrenergic receptor (AID 485366). Summed up: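 Agonism was measured as beta-arrestin recruitment to recombinant beta2-AR, releasing tTA to drive luciferase. Cells were exposed for 18 hr at 37 degrees C to a series up to 46 microM. %Activity from corrected luminescence gave concentration-response curves.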

Experiment [12] has as its target ATP-dependent 6-phosphofructokinase (Trypanosoma brucei brucei) (UniProt O15648). Put plainly: qHTS Validation Assay to Find Inhibitors of T. brucei phosphofructokinase (AID 485368). Also: potency is read from the fitted curve at half-maximal effect. A digest of the protocol:
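ADP-Glo luminescence, two-step: residual ATP depleted, then ADP converted to ATP for luciferase. Enzyme 1.25 nM, F6P 0.5 mM, ATP 0.1 mM, pH 8.0 TEA buffer, 45 min RT. Curves fitted and classed by quality and efficacy.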

In experiment [13] the target is Thioredoxin reductase 1, cytoplasmic (Rattus norvegicus) (UniProt O89049). Put plainly: qHTS Assay for Inhibitors of Mammalian Selenoprotein Thioredoxin Reductase 1 (TrxR1) (AID 488773). Also: nearly all actives have a fitted effect of over 40% in size. Also: potency is read from the fitted curve at half-maximal effect. The note with it: Potency: inhibition. A digest of the protocol: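 Inhibition is scored from the loss of NADPH fluorescence between first and last reads of an 8-min kinetic run. Selenite (400 uM) was the substrate, added after 15 min compound preincubation at room temperature.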

The target of experiment [14] is Flap endonuclease 1 (Homo sapiens) (UniProt P39748). Put plainly: qHTS Validation Assay for the Inhibitors of Human Flap endonuclease 1 (FEN1) (AID 488816). Summed up: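 qHTS format: compounds and 10 nM FEN1 incubated 15 min at room temperature before adding 50 nM substrate. Cleavage followed by reads at 0 and 15 min; normalized data fitted to a four-parameter Hill curve.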

The target of experiment [15] is Chromobox protein homolog 1 (Homo sapiens) (UniProt P83916). Put plainly: qHTS Validation Assay for Inhibitors of HP1-beta Chromodomain Interactions with Methylated Histone Tails (AID 488953). Also: nearly all actives have a fitted effect of over 50% in size. Also: potency is read from the fitted curve at half-maximal effect. Summed up:
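Disruption of preformed HP1-beta:H3K9me3 peptide complexes (both 50 nM, PBS pH 7.4 with 0.01% Tween-20) is measured by AlphaScreen after 30 min compound exposure at room temperature, using streptavidin donor and nickel chelate acceptor beads at 10 ug/mL final.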

Experiment [16] addresses Methanococcus maripaludis chaperonin (MmCpn) (UniProt Q6LX38). Put plainly: High-Throughput Screening for Modulators of Cytosolic Chaperonin Activity: MmCpn Primary Screen (AID 488978). A digest of the protocol: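 ADP formation read by HTRF Transcreener, 665/590 nm emission after 320 nm excitation. Enzyme: archaeal chaperonin at 50 nM final; substrate ATP 30 uM final; 10 min, 37C, after 5 min compound preincubation at RT.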

For experiment [17], the target named is D(1A) dopamine receptor (Homo sapiens) (UniProt P21728). Put plainly: HTS Assay for Allosteric Agonists of the Human D1 Dopamine Receptor: Primary Screen for Agonists (AID 488981). A digest of the protocol:
(§1)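 Calcium flux in an inducible, force-coupled HEK293 Trex D1 line (overnight at 30 C): agonist mode is the 180 s kinetic read after compound; potentiator mode is the following 180 s read after dopamine at EC20.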

For experiment [18] the target is unchanged. Put plainly: HTS Assay for Allosteric Agonists of the Human D1 Dopamine Receptor: Primary Screen for Potentiators (AID 488982). Summed up: as §1
Experiment [19] has the same target. Put plainly: HTS Assay for Allosteric Agonists of the Human D1 Dopamine Receptor: Primary Screen for Antagonists (AID 488983).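 Also: calcium flux response to an EC80 dopamine challenge measured with no-wash dye; nearly all actives have a fitted effect of over 65% in size.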 A digest of the protocol:
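Kinetic fluorescence at 1 cycle/sec tracked intracellular calcium in force-coupled, tetracycline-inducible HEK293 T-REx D1 cells. Loss of response to an EC80 dopamine dose, given 180 s after compound, marked antagonists.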

A short description of experiment [20]: Cytometry Cell-Based qHTS for Inhibitors of the mTORC1 Signaling Pathway in MEF cells (AID 2668).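 Also: Tsc2-/- p53-/- mouse embryonic fibroblasts stably re-expressing wild-type Tsc2; percent cells positive for phospho-rpS6 Ser235/236 relative to propidium iodide stain; series mostly up to about 38 µM.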 Summed up:
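Read-out: phospho-rpS6 Ser235/236 immunofluorescence normalized to propidium iodide intensity, scored as % active cells against a rapamycin (7.5 nM) threshold. Cells: Tsc2-/-, p53-/- MEFs stably expressing WT Tsc2, compound-treated 24 hrs at 37 degree Celsius.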

Records with an inconclusive call do not appear. More than one record can exist for a structure, and the calls need not agree. Active and inactive are the calls of the source. Unless noted, calls follow the shape of the dose curve; as a rule, active = well fitted curve in the direction sought with a large enough effect; inconclusive = small, poorly fitted or top-dose-only effect, or another doubt; inactive = no such curve, though single readings can be large; an effect the other way counts as inactive or inconclusive.

Chain of Thyrotropin receptor (Homo sapiens) (P16473 whole entry, looked up): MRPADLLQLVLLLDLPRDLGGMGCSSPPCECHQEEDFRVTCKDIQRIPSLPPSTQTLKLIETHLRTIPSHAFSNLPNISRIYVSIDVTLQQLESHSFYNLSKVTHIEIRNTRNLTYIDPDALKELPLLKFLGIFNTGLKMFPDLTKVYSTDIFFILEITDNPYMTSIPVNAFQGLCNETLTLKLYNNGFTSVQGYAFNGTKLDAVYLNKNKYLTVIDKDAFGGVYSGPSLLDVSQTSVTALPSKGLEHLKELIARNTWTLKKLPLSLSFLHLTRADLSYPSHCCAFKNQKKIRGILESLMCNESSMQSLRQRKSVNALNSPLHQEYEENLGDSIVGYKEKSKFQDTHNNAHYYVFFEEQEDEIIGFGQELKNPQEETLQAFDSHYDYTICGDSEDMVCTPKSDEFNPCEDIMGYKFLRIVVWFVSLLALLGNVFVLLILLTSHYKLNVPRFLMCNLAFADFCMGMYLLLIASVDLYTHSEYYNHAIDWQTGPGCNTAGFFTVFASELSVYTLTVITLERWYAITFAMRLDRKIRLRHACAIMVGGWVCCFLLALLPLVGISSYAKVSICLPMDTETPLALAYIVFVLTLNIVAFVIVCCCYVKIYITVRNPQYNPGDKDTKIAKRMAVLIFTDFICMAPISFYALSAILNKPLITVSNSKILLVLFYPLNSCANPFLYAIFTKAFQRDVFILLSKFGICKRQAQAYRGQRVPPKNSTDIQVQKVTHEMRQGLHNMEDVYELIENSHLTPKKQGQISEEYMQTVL
Chain of Tumor susceptibility gene 101 protein (Homo sapiens) (Q99816 whole entry, looked up, the tested form may be a part): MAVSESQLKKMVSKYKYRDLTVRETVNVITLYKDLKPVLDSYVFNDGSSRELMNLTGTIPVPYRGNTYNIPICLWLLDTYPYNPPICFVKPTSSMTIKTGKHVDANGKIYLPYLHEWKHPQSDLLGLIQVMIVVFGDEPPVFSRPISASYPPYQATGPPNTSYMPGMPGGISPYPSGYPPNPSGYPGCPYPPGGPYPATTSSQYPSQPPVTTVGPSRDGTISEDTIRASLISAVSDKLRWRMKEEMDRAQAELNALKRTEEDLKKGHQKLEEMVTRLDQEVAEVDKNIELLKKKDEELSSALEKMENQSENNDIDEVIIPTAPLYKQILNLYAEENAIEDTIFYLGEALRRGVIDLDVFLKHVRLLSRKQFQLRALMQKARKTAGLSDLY
Chain of Methanococcus maripaludis chaperonin (MmCpn) (Q6LX38 1-543): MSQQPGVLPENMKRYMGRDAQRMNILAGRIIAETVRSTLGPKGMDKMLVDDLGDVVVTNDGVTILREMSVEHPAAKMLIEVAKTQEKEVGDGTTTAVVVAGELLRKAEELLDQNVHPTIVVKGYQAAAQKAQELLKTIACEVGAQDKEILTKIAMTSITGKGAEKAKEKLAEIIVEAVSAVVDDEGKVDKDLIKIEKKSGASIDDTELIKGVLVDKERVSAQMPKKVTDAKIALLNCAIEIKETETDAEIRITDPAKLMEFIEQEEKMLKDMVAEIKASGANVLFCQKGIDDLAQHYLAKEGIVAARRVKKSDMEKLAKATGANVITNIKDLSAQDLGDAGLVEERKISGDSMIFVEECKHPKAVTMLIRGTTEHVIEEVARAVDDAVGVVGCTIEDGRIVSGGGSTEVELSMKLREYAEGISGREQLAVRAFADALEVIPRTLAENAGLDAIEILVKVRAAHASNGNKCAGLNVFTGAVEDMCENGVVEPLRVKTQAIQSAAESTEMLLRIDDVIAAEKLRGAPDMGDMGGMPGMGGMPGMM
Chain of Transient receptor potential cation channel subfamily V member 1 (Homo sapiens) (Q8NER1 whole entry, looked up): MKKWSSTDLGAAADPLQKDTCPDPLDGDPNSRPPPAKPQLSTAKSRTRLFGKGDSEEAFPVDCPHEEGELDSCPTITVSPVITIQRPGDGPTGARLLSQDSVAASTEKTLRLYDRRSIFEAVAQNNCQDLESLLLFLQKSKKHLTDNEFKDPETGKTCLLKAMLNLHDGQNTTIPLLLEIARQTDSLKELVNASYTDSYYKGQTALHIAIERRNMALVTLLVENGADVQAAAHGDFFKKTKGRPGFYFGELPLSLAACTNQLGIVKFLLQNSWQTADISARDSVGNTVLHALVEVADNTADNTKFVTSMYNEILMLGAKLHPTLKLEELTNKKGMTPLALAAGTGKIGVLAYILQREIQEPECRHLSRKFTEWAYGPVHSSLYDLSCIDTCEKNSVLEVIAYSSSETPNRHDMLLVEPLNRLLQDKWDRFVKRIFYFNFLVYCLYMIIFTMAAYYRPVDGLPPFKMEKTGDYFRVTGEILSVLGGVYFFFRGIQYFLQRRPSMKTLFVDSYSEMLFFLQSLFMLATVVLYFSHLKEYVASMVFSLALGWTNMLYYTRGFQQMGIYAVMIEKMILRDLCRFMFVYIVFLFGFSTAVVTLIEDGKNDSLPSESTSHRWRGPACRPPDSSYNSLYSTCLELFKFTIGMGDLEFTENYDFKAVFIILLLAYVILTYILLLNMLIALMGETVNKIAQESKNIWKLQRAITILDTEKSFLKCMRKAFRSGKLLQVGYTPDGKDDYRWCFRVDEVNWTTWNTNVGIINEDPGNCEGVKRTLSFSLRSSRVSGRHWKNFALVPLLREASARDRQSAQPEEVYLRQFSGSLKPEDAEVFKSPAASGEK
Chain of Flap endonuclease 1 (Homo sapiens) (P39748 whole entry, looked up): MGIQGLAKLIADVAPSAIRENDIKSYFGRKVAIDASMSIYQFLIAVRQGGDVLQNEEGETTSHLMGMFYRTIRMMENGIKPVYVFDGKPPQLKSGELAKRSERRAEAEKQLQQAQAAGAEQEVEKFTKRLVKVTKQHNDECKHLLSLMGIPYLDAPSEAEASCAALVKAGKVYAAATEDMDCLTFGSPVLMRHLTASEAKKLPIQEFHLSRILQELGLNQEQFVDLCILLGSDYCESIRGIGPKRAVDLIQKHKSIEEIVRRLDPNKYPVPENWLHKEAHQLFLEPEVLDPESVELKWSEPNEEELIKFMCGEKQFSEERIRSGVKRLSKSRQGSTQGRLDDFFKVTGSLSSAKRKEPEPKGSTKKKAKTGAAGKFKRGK
Chain of Chromobox protein homolog 1 (Homo sapiens) (P83916 whole entry, looked up): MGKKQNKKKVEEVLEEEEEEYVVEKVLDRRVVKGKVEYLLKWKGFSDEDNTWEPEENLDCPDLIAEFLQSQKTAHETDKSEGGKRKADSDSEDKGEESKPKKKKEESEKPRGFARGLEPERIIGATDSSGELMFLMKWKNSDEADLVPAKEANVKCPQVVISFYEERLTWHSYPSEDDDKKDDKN
Chain of Beta-2 adrenergic receptor (Homo sapiens) (P07550 whole entry, looked up): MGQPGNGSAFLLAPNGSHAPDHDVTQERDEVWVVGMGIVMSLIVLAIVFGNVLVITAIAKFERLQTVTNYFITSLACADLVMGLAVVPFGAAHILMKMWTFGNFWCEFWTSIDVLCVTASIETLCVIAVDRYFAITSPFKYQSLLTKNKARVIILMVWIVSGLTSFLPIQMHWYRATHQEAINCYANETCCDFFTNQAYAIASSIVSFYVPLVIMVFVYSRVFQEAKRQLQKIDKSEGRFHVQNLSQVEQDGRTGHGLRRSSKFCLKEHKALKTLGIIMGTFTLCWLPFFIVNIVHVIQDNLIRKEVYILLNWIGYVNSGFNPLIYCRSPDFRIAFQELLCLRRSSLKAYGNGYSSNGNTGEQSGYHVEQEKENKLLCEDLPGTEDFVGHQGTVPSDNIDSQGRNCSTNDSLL
Chain of M-phase phosphoprotein 8 (Homo sapiens) (Q99549 whole entry, looked up): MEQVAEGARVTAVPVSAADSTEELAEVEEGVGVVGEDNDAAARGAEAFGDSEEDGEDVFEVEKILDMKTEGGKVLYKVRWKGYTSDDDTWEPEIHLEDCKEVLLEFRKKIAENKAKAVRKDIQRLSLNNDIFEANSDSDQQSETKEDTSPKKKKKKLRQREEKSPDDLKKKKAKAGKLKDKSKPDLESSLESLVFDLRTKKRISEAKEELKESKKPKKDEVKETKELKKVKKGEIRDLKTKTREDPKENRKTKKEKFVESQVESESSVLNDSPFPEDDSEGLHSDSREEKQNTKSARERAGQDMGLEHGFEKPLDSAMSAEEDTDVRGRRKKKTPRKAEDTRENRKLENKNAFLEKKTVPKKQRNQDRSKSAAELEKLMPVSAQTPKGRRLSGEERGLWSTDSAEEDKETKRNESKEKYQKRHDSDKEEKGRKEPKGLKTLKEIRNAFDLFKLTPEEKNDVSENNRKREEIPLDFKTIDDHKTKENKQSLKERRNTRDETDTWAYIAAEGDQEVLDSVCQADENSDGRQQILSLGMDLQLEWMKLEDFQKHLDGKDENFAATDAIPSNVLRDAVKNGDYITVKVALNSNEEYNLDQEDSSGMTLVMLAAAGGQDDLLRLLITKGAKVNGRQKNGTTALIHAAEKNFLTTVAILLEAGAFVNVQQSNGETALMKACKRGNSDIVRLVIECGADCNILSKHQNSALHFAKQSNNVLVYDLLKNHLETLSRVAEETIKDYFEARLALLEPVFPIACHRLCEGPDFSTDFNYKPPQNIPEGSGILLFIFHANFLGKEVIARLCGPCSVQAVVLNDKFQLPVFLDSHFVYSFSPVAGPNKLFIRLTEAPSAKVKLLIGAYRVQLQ
Chain of Ubiquitin carboxyl-terminal hydrolase 2 (Homo sapiens) (O75604 whole entry, looked up): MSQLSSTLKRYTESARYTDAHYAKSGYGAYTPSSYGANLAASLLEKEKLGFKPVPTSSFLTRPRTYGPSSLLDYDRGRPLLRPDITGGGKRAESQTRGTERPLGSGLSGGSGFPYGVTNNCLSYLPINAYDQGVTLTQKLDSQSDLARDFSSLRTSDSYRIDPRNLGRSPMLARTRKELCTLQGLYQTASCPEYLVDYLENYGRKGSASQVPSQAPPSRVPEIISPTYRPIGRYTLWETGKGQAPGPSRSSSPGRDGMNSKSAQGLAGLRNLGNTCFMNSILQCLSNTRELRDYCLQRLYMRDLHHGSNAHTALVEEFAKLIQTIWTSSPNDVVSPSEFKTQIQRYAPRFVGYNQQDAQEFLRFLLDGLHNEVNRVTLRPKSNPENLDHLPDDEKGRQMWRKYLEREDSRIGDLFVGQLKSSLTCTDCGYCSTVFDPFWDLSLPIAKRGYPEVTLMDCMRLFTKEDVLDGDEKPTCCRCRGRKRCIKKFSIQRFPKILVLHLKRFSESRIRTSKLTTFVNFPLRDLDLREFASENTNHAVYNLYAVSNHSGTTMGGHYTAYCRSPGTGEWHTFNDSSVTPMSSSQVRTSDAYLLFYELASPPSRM

`C[C@]12CCC(=O)C=C1CC[C@@H]1[C@@H]2[C@@H](O)C[C@@]2(C)[C@H]1CC[C@]2(O)C(=O)COC(=O)CCC(=O)O`: the Potency entry in experiment [1], in [2], in experiment [3] and in experiment [4] was “inactive” throughout. Further, the result in experiment [5] and in [6] was inactive.
For the molecule `Nc1ncnc2n[nH]c(Nc3ccc(F)cc3)c12`, the outcome in [7], in experiment [8], in [9], in [10], in experiment [11] and in experiment [14] was inactive. For the same molecule, the call in experiment [16], in experiment [17] and in experiment [18] was inactive. Also, the Potency result in experiment [12], in experiment [13], in experiment [4], in experiment [15] and in [19] was “inactive” in each case.
Consider `Cc1nn(-c2ccccc2)c(C)c1/C=N/N1CCN(Cc2ccccc2)CC1`, for which the molecule was called inactive in [20], in [7], in experiment [8], in experiment [9], in [11] and in [14]. Also, the result in experiment [16], in experiment [17] and in [18] was inactive. The Potency result in [12], in [13] and in [19] was “inactive” each time. In addition, the Potency in experiment [15] was 39.8 µM (active).
In the case of `Cn1cnc2c(NCc3ccccc3)nc(NCCO)nc21`, the molecule was classed as inactive in [20], in experiment [7], in experiment [8], in experiment [9], in experiment [10] and in experiment [11]. Besides, the molecule was called inactive in experiment [14], in experiment [16], in experiment [5], in experiment [6], in experiment [17] and in [18]. Moreover, the Potency entry in experiment [1], in experiment [12], in experiment [13], in experiment [4], in experiment [15] and in experiment [19] was “inactive” throughout.
Turning to `O=[N+]([O-])c1ccc(-c2nc(-c3ccc(F)cc3)c(-c3ccncc3)[nH]2)cc1`, the Potency in experiment [1] was 12.6 µM (active); in experiment [3] it was 10.4 µM (active); in [4], 22.4 µM (active) and inactive; in [15], 31.6 µM (active). Further, the call in [7], in experiment [8], in [9], in experiment [11], in experiment [14] and in experiment [16] was inactive. Besides, the result in [5], in [6] and in experiment [17] was inactive. Further, the Potency result in experiment [12], in [13] and in [19] was “inactive” throughout.
Consider `NC(N)=NCCCCN=C(N)N`, for which the outcome in [20], in [7], in experiment [8], in experiment [9], in experiment [10] and in experiment [11] was inactive. Also, the molecule was called inactive in experiment [14], in experiment [16], in [5], in experiment [6], in [17] and in experiment [18]. In addition, the Potency entry in experiment [1], in experiment [12], in experiment [2], in experiment [3], in [13] and in [4] was “inactive” in each case. The Potency entry in experiment [15] and in experiment [19] was “inactive” each time.
Regarding `O=C1NC(c2cccc([N+](=O)[O-])c2)=CCN1c1ccccc1O`, the outcome in experiment [20], in [7], in experiment [8], in experiment [9], in experiment [10] and in [11] was inactive. In addition, the call in experiment [14], in experiment [16], in experiment [5], in [6], in experiment [17] and in [18] was inactive. Also, the Potency entry in experiment [1], in experiment [3], in [13], in [4], in experiment [15] and in experiment [19] was “inactive” each time.
As to `CC(C)N(CCC(=O)c1ccc2ccccc2c1)Cc1ccccc1`, the Potency in experiment [1] was 3.55 µM (active); in experiment [12] it was 13.5 µM (active); in [13], 7.52 µM (active); in experiment [4], 28.2 µM (active) and inactive; in [15] it was 44.7 µM (active). The molecule was classed as inactive in experiment [7], in [8], in [9], in experiment [11], in [14] and in [16]. Further, the outcome in experiment [6], in [17] and in [18] was inactive. Moreover, the Potency result in [2] and in experiment [3] was “inactive” in each case.
For `COc1cccc2c1[C@@H]1CN(CCCCn3c(=O)[nH]c4c(sc5ncc(-c6ccccc6)nc54)c3=O)C[C@@H]1CO2`, the molecule was classed as inactive in [7], in [9], in experiment [11], in experiment [14], in experiment [16] and in [5]. Moreover, the outcome in [6], in experiment [17] and in experiment [18] was inactive. Besides, the Potency result in [13] and in experiment [19] was “inactive” throughout. Also, the Potency in experiment [4] is 20 µM (active); in [15] it was 22.4 µM (active).

The record behind these values is PubChem BioAssay (NCATS).
